Source: PubChem BioAssay (NCI)
This is part of a sample that, as a whole, favours compounds with a hit. Of some 83,000 tested, about 20% had one in any assay.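 48-hour exposure, single concentration, 96-well plates; percent growth endpoint where 0 means no net growth. Active: below 10.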 Calls of active or inactive are those of the source.

Key:
Assay in all cases: NCI-60 one-dose screen, 48 h (100 = growth as untreated, 0 = no growth, -100 = all killed)
Settings in all cases: 10 µM unless noted
NCI-H23 lung = system: NCI-H23 lung
NCI-H226 lung = system: NCI-H226 lung
NCI-H322M lung = system: NCI-H322M lung
HOP-62 NSCLC = system: HOP-62 NSCLC
NCI-H460 lung = system: NCI-H460 lung
HOP-92 NSCLC = system: HOP-92 NSCLC
NCI-H522 lung = system: NCI-H522 lung
A549/ATCC NSCLC = system: A549/ATCC NSCLC
786-0 renal = system: 786-0 renal
COLO 205 colon = system: COLO 205 colon

Structure (SMILES)	growth (NCI-H23 lung)	growth (NCI-H226 lung)	growth (NCI-H322M lung)	growth (HOP-62 NSCLC)	growth (NCI-H460 lung)	growth (HOP-92 NSCLC)	growth (NCI-H522 lung)	growth (A549/ATCC NSCLC)	growth (786-0 renal)	growth (COLO 205 colon)
O=C(CN1CCN(c2cc(=O)[nH]c3ccc(F)cc23)CC1)N(c1ccccc1)c1ccccc1	99.1% (inactive)	103% (inactive)	104% (inactive)	102% (inactive)	104% (inactive)	98.4% (inactive)	98.3% (inactive)	115% (inactive)	96% (inactive)	115% (inactive)
CCCCCCNC(=O)Oc1ccc(/C(=C(/C)c2ccc(Cl)cc2)c2ccc(OCCN3CCCCCC3)cc2)cc1	52.2% (inactive)	83.2% (inactive)	96.8% (inactive)	76.8% (inactive)	40.9% (inactive)	83.6% (inactive)	92.3% (inactive)	74.3% (inactive)	63.7% (inactive)	45.7% (inactive)
CCc1nnc(NC(=O)c2cc(-c3ccc(Cl)cc3Cl)oc2C)s1	85.7% (inactive)	85.6% (inactive)	85.4% (inactive)	96% (inactive)	53.9% (inactive)	92% (inactive)	79.4% (inactive)	77.1% (inactive)	95.9% (inactive)	105% (inactive)
CC1=C(C)C(=O)C(Nc2cccc(C)c2)=C(Br)C1=O	85.1% (inactive)	92.2% (inactive)	98.4% (inactive)	90.7% (inactive)	103% (inactive)	-35.5% (active)	94.6% (inactive)	101% (inactive)	107% (inactive)	126% (inactive)
O=C(/C=C/c1ccc(Cl)c(Cl)c1)Nc1ncc(Cc2ccc(Cl)c(Cl)c2)s1	70.4% (inactive)	70.7% (inactive)	58.5% (inactive)	50.9% (inactive)	28.3% (inactive)	92.7% (inactive)	40.4% (inactive)	53.5% (inactive)	78.8% (inactive)	4.63% (active)
NS(=O)(=O)c1ccc(Nc2nc(N/N=C/C=C/c3ccccc3)nc(Nc3ccccc3)n2)cc1	40.1% (inactive)	58.6% (inactive)	56.8% (inactive)	56.2% (inactive)	6.23% (active)	83.9% (inactive)	66.4% (inactive)	69.3% (inactive)	37.6% (inactive)	55.3% (inactive)
COc1ccc2c(c1)c(-c1nnc(N)nc1-c1c[nH]c3ccc(F)cc13)cn2C	44.6% (inactive)	57.8% (inactive)	87% (inactive)	54.7% (inactive)	15.1% (inactive)	68.7% (inactive)	27.2% (inactive)	50.7% (inactive)	46% (inactive)	41.4% (inactive)
N/C(=N\C(N)=N\c1nc2ccccc2s1)c1ccc(Cl)cc1	75.1% (inactive)	77.8% (inactive)	88.3% (inactive)	1.11% (active)	52.5% (inactive)	84.6% (inactive)	80.8% (inactive)	20.9% (inactive)	102% (inactive)	104% (inactive)
NC(N)=NS(=O)(=O)c1ccc(N=Nc2c(N)nn(-c3ccc([N+](=O)[O-])cc3[N+](=O)[O-])c2N)cc1	98.1% (inactive)	93.3% (inactive)	92.9% (inactive)	104% (inactive)	107% (inactive)	88.2% (inactive)	97.2% (inactive)	103% (inactive)	103% (inactive)	106% (inactive)
Cn1cc(-c2nnc(N)nc2-c2c[nH]c3ccc(F)cc23)c2cc(Br)ccc21	26.4% (inactive)	27.4% (inactive)	41.8% (inactive)	30.9% (inactive)	13.8% (inactive)	56.5% (inactive)	-0.551% (active)	38.6% (inactive)	21.5% (inactive)	9.15% (active)
COc1ccc([C@H]2C(=O)N(c3cc(OC)c(OC)c(OC)c3)[C@@H]2c2ccc(OC)c(O)c2)cc1	24.4% (inactive)	41.8% (inactive)	43.3% (inactive)	26.7% (inactive)	4.38% (active)	6.76% (active)	-49.2% (active)	21.6% (inactive)	6.39% (active)	-76.1% (active)
COc1ccc2c(c1)C=CC1(O2)Oc2ccc(OC)cc2C=C1C (stereo not given)	39.7% (inactive)	57.4% (inactive)	49.5% (inactive)	51% (inactive)	7.29% (active)	-6.57% (active)	10.7% (inactive)	18.5% (inactive)	26.5% (inactive)	2.43% (active)
O=C(COc1ccc(/C=C2\C(=O)Nc3ccc(F)cc32)cc1)Nc1ccccc1	95% (inactive)	96.6% (inactive)	99.3% (inactive)	99.5% (inactive)	96.1% (inactive)	116% (inactive)	93.9% (inactive)	96.7% (inactive)	105% (inactive)	113% (inactive)
COc1ccc(C(=NNS(=O)(=O)c2ccc(C)cc2)c2ccccc2)cc1OC	99.5% (inactive)	99.5% (inactive)	92.9% (inactive)	102% (inactive)	105% (inactive)	90.4% (inactive)	92.4% (inactive)	96.1% (inactive)	99.1% (inactive)	111% (inactive)
O=C(CCCCCCNC(=O)C(O)(O)C(F)(F)F)Nc1ccc(-c2ccccc2)cc1	9.87% (active)	39.4% (inactive)	28.2% (inactive)	-4.5% (active)	7.65% (active)	-13.6% (active)	-30.9% (active)	8.66% (active)	22.8% (inactive)	-61.9% (active)
Cc1[nH]c(C(=O)Nc2ccccc2OCc2cccc(C(=O)NC3CCCNC3)c2)c(Cl)c1Cl (stereo not given)	-76.7% (active)	73.3% (inactive)	-93.7% (active)	-42.2% (active)	-68.5% (active)	47.9% (inactive)	-50.9% (active)	-52.6% (active)	-71.6% (active)	-33.2% (active)
CC(=O)c1c([Si](C)(C)C)c2cc(C#N)ccn2c1C(=O)c1ccc(Br)cc1	84.1% (inactive)	76.9% (inactive)	85.3% (inactive)	88.3% (inactive)	95.5% (inactive)	81.9% (inactive)	70.5% (inactive)	90.3% (inactive)	76.5% (inactive)	104% (inactive)
CCc1cc(O)ccc1Nc1cc(-c2ccc(-n3cccn3)cc2)[nH]n1	74.7% (inactive)	87.3% (inactive)	64% (inactive)	37% (inactive)	45% (inactive)	139% (inactive)	38% (inactive)	56.2% (inactive)	84.9% (inactive)	49.8% (inactive)
CN1CCN(Cc2ccc(NC(=O)c3cncc(C#Cc4cnc5ccc(OC6CCOCC6)nn45)c3)cc2C(F)(F)F)CC1	-58.7% (active)	-58.4% (active)	-44.7% (active)	-77.4% (active)	-77.9% (active)	-31.8% (active)	-75.5% (active)	-77.3% (active)	-89.1% (active)	-82.8% (active)
C#Cc1cc(OC)c(C(=O)Nc2ccc(F)cc2C(=O)Nc2cccc(S(=O)(=O)C(F)(F)F)c2)cn1	-49.4% (active)	13.1% (inactive)	88.9% (inactive)	16.3% (inactive)	26.6% (inactive)	-65.7% (active)	-69.3% (active)	-7.6% (active)	-78.7% (active)	52.2% (inactive)
CCOP(=O)(OCC)OC[C@]12CCC(C)(C)CC1C1=CC[C@@H]3[C@@]4(C)CCCNC(C)(C)[C@@H]4CC[C@@]3(C)[C@]1(C)CC2 (stereo not given in full)	85.2% (inactive)	89% (inactive)	95.7% (inactive)	101% (inactive)	55.1% (inactive)	64.8% (inactive)	90.2% (inactive)	70.8% (inactive)	69.4% (inactive)	3.12% (active)
O=C(CCCCCCNC(=O)C(O)(O)C(F)(F)F)Nc1ccc(Cl)cc1	24.3% (inactive)	66.6% (inactive)	44% (inactive)	4.42% (active)	23.3% (inactive)	6.13% (active)	-22.3% (active)	20.7% (inactive)	35.7% (inactive)	-57.4% (active)
O=C(/C=C/c1cc(Cl)ccc1Cl)Nc1ncc(Cc2ccc(Cl)cc2)s1	16.7% (inactive)	26.1% (inactive)	33.5% (inactive)	1.25% (active)	0.165% (active)	-10.6% (active)	-33.7% (active)	12.3% (inactive)	0.237% (active)	-45.2% (active)
CC1=Cc2ccccc2OC12C=Cc1ccccc1O2 (stereo not given)	86.5% (inactive)	91.7% (inactive)	89.7% (inactive)	89.5% (inactive)	104% (inactive)	98.6% (inactive)	97.2% (inactive)	104% (inactive)	105% (inactive)	110% (inactive)
